This is an account of results in PubChem BioAssay (NCATS).

What is called viability is a read-out of living cells in per cent, often relative to untreated cells.

Values joined by “and” are separate entries in the source; they are usually repeats but may differ in a detail not shown here. Equal entries are not always repeated. Inconclusive results are not listed. Unmarked numbers belong to inactive results. Active and inactive are the calls of the source. Unless noted, the call rests on the fitted dose curve; in most records, active means well fitted curve in the direction sought with a large enough effect; inconclusive means small, poorly fitted or top-dose-only effect, or another doubt; inactive means no such curve, though single readings can be large; an effect the other way counts as inactive or inconclusive.

For experiment [1], the target named is Cellular tumor antigen p53 (Homo sapiens) (UniProt P04637). Briefly: Primary qHTS for small molecule compounds that upregulate eGFP-tagged delta133p53alpha (in N-terminal) cells. (AID 2060322). Further: nearly all actives have a fitted effect of over 75% in size. Further: potency means the concentration at half of the fitted maximal effect.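 On activation: cells pre-induced with doxycycline then dosed without doxycycline; series mostly up to about 56 µM; 0% = DMSO vehicle and 100% = reference activator.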 The note with it: NCI-H358 eGFP-delta133p53alpha fluorescence, 24 h; activation: stronger effect = higher value. The gist of the method:
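NCI-H358 cells pre-induced 24 h with 10 ng/ml doxycycline for eGFP-delta133p53alpha, plated dox-free and exposed 24 h at 37C to titrated compounds. Fixed, Hoechst-stained; gated GFP peak intensity by laser scanning cytometry, normalized to DMSO (0%) and 57.5 uM 5-azacytidine (100%).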
A general note: Quantitative high-throughput screening tests each substance at several concentrations.

Experiment [2] addresses Aldehyde dehydrogenase, mitochondrial (Homo sapiens) (UniProt P05091). Briefly: qHTS for Inhibitors of the Aldehyde Dehydrogenase Family (ALDH2) Confirmatory screens (AID 2061303; active means well fitted inhibition curve with a large enough effect; title and protocol of this record describe different tests; further: on the % scale 0 is the no-effect control and ±100 the full control effect; nearly all actives have a fitted effect of over 45% in size).
Experiment [3] can be described thus: qHTS for Inhibitors of the Aldehyde Dehydrogenase Family (ALDH1A2, ALDH1A3, ALDH2, ALDH3A1) (AID 2061307). Further: nearly all actives have a fitted effect of over 50% in size. On Potency: test system not described further here; potency means the concentration at half of the fitted maximal effect. On activity change, negative = inhibition: on the % scale 0 is the no-effect control and ±100 the full control effect.
Experiment [4] concerns the target Retinaldehyde dehydrogenase 3 (Homo sapiens) (UniProt P47895). Nature of the experiment: qHTS for Inhibitors of the Aldehyde Dehydrogenase Family (ALDH1A3) Confirmatory screens (AID 2061311). Further: nearly all actives have a fitted effect of over 60% in size. Further: potency means the concentration at half of the fitted maximal effect. On activity change, negative = inhibition: on the % scale 0 is the no-effect control and ±100 the full control effect.
Experiment [5] addresses Retinal dehydrogenase 2 (Homo sapiens) (UniProt O94788). Nature of the experiment: qHTS for Inhibitors of the Aldehyde Dehydrogenase Family (ALDH1A2) Confirmation screens (AID 2061314). Further: nearly all actives have a fitted effect of over 65% in size. Further: potency means the concentration at half of the fitted maximal effect. On activity, negative = inhibition: on the % scale 0 is the no-effect control and ±100 the full control effect.
Experiment [6] concerns the target Aldehyde dehydrogenase, mitochondrial (Homo sapiens) (UniProt P05091). Briefly: qHTS for Inhibitors of the Aldehyde Dehydrogenase Family (ALDH2) Primary screen (AID 2061308). Further: nearly all actives have a fitted effect of over 55% in size. Further: potency means the concentration at half of the fitted maximal effect.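 On activity change, negative = inhibition: plate controls were vehicle for no effect and reference inhibitor for full effect.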
Experiment [7] has as its target Retinaldehyde dehydrogenase 3 (Homo sapiens) (UniProt P47895). Nature of the experiment: qHTS for Inhibitors of the Aldehyde Dehydrogenase Family (ALDH1A3) Validation screen (AID 2061312). Further: nearly all actives have a fitted effect of over 45% in size. Further: potency means the concentration at half of the fitted maximal effect. On activity change, negative = inhibition: on the % scale 0 is the no-effect control and ±100 the full control effect.
Experiment [8] has the same target. Briefly: qHTS for Inhibitors of the Aldehyde Dehydrogenase Family (ALDH1A3) Primary screen (AID 2061315). Further: potency means the concentration at half of the fitted maximal effect.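 On activity change, negative = inhibition: plate controls were DMSO vehicle for no effect and reference inhibitor for full effect.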
Experiment [9] addresses Aldehyde dehydrogenase 1A1 (Homo sapiens) (UniProt P00352). Nature of the experiment: qHTS for Inhibitors of the Aldehyde Dehydrogenase Family (ALDH1A1) Confirmatory screens (AID 2061316). Further: nearly all actives have a fitted effect of over 65% in size. Further: potency means the concentration at half of the fitted maximal effect.
Experiment [10] can be described thus: BET inhibitor-based combinations targeting novel dependencies in MECOM-rearranged (r) AML: OCI-AML3 cell line (AID 2202232). Further: nearly all actives have a fitted effect of over 35% in size. Further: potency means the concentration at half of the fitted maximal effect. The note with it: Potency: OCI-AML3 viability. In outline:
(§1)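 Luminescent ATP readout (CellTiter-Glo) after 48 hr drug exposure gives viability. Curves span 11 concentrations and are normalized to DMSO and empty wells. Activity is reported as area under the curve and its Z-transform within each cell line.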

Experiment [11] can be described thus: BET inhibitor-based combinations targeting novel dependencies in MECOM-rearranged (r) AML: HNT-34 cell line (AID 2202234).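 Further: plate controls were vehicle wells for no effect and cell-free wells for full effect; nearly all actives have a fitted effect of over 35% in size.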 In outline: (§2)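 Luminescent ATP readout (CellTiter-Glo, 15 min at room temperature) after 48 hr drug exposure gave viability. Dose-response curves, normalized to DMSO and empty-well controls, were summarized as area under the curve and its mean-centred Z-score.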

The nature of experiment [12]: BET inhibitor-based combinations targeting novel dependencies in MECOM-rearranged (r) AML: AML-191 cell line (AID 2202236; further: nearly all actives have a fitted effect of over 35% in size; further: potency means the concentration at half of the fitted maximal effect). In outline:
as §1

A short description of experiment [13]: BET inhibitor-based combinations targeting novel dependencies in MECOM-rearranged (r) AML: AML-194 cell line (AID 2202237;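 further: plate controls were vehicle wells for no effect and wells without cells for full effect; nearly all actives have a fitted effect of over 40% in size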). In outline: as §1
A short description of experiment [14]: BET inhibitor-based combinations targeting novel dependencies in MECOM-rearranged (r) AML: MV-4-11 cell line (AID 2202233). Further: potency means the concentration at half of the fitted maximal effect; nearly all actives have a fitted effect of over 45% in size. In outline:
as §2

Experiment [15] is described as follows: BET inhibitor-based combinations targeting novel dependencies in MECOM-rearranged (r) AML: UCSD-AML1 cell line (AID 2202235).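 Further: series mostly up to about 46 µM; plate controls were DMSO vehicle wells for no effect and blank wells for full effect; nearly all actives have a fitted effect of over 40% in size.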 The gist of the method:
as §2

The nature of experiment [16]: BET inhibitor-based combinations targeting novel dependencies in MECOM-rearranged (r) AML: SET-2 cell line (AID 2202231). Further: nearly all actives have a fitted effect of over 35% in size. Further: potency means the concentration at half of the fitted maximal effect.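 On viability: plate controls were DMSO treated cells for no effect and wells without cells for full effect.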 The note with it: SET-2 AML cells viability, CellTiter-Glo luminescence, 48 h; viability: stronger effect = lower value, concentration not given here. In outline:
as §1
On the technique in general: ATP-based viability assays read luminescence as a measure of living cells.

Sequence of Cellular tumor antigen p53 (Homo sapiens) (P04637 whole entry, looked up): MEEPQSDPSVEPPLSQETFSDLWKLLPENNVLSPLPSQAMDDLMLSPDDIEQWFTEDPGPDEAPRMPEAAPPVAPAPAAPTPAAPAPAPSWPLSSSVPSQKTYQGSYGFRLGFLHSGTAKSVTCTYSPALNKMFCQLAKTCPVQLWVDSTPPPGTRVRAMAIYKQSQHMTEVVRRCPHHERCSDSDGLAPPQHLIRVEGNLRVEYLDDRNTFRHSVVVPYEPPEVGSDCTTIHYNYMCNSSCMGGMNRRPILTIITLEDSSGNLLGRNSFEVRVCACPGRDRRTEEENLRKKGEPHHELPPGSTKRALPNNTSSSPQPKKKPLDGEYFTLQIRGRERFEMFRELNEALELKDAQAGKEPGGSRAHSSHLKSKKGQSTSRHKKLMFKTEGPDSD

As to `Cc1cc2ncc(C(=O)NCC(C)(C)NCC(=O)N3CCC[C@H]3C#N)cn2n1`, the activation in [1] was -6.33%. In addition, the Potency result in experiment [2], in [3], in experiment [4] and in experiment [5] was “inactive” throughout.
Regarding `COC(=O)N1CCN(Cc2cccc(NC(=O)Nc3ccc(C)nc3)c2F)CC1`, in [1], the activation is 4.35% and -6.68%. The Potency entry in experiment [2], in [6], in experiment [4], in experiment [7], in [5] and in experiment [8] was “inactive” in each case. In addition, the Potency result in experiment [9], in experiment [10], in [11], in [12] and in experiment [13] was “inactive” in each case.
Take `CN(C)C(=O)Nc1cc(-c2ccccc2)ccc1N(C)C`: the activation in [1] was -13.7%. Moreover, the Potency entry in experiment [2] and in experiment [3] was “inactive” throughout. Also, the Potency in experiment [8] is 28.2 µM (active).
Consider `O=C(C1CCCCC1)N(CCN1CCN(c2ccccc2O)CC1)c1ccccn1`, for which the activation in [1] is -3.34%. For the same molecule, the Potency entry in experiment [2], in experiment [3] and in experiment [5] was “inactive” in each case. For the same molecule, in experiment [9], the Potency is 11.3 µM (active).
In the case of `COc1cc([C@H]2c3cc(O)c(OC)cc3C[C@@H](CO[C@@H]3O[C@H](CO)[C@@H](O)[C@H](O)[C@H]3O)[C@@H]2CO)ccc1O`, the activation in [1] is 9.82%. In addition, the Potency result in experiment [2], in experiment [6] and in experiment [5] was “inactive” in each case.
Regarding `O=C(NCCCCCCCCNC(=O)C(Cl)Cl)C(Cl)Cl`, the activation in [1] is -0.333%. For the same molecule, the Potency in experiment [3] was 8.91 µM (active).
For `COc1cc(C2Oc3c(OC)cc(CCCO[C@@H]4O[C@H](CO)[C@@H](O)[C@H](O)[C@H]4O)cc3C2CO)ccc1O` (some centres not stated), the activation in experiment [1] is -6.25%. Also, the Potency entry in experiment [2], in [6], in experiment [5], in experiment [8] and in [9] was “inactive” each time.
In the case of `O=C(O)c1cc(O[C@@H]2O[C@H](CO[C@@H]3OC[C@@H](O)[C@H](O)[C@H]3O)[C@@H](O)[C@H](O)[C@H]2O)c2ccccc2c1O`, the activation in experiment [1] was 9.92%. Besides, the Potency entry in experiment [2] was “inactive”. Also, the Potency in experiment [4] was 1.38 µM (active); in experiment [5], 2.46 µM (active); in [8], 2.82 µM (active); in [9], 0.693 µM (active).
On to `O=c1nc(-c2ccccn2)sc2ccccc12`, for which the activation in experiment [1] was -10.5%. Also, the Potency result in experiment [2], in experiment [5] and in experiment [8] was “inactive” throughout. The Potency in experiment [6] is 15.8 µM (active); in [7], 2.82 µM (active); in experiment [9], 1.13 µM (active).
With `CC1(C)CCC2(C(=O)OC3OC(CO)C(O)C(O)C3O)CCC3(C)C(=CCC4C5(C)CCC(O)C(C)(C(=O)O)C5CCC43C)C2C1O` (configuration not stated), the activation in experiment [1] was 3.57%. Also, the Potency entry in [2], in [6], in experiment [4], in experiment [5], in [8] and in [9] was “inactive” throughout.
Regarding `Cn1cc(-c2ccncc2)c(-c2ccc(OCc3ccc4ccccc4n3)cc2)n1`, the activation in experiment [1] is -22.8% and -12.9%. Moreover, the Potency result in experiment [2], in experiment [6], in experiment [7], in [5], in experiment [8] and in [9] was “inactive” each time. Moreover, the Potency entry in experiment [15] was “inactive”. Moreover, the Potency in experiment [10] was 11.8 µM (active); in experiment [14], 5.9 µM (active).
Take `Oc1ccc(Nc2nc(-c3ccc(Cl)cc3)cs2)cc1`: the activation in [1] was 24.1%. The Potency entry in [2], in experiment [6], in experiment [4], in [5], in [8] and in experiment [13] was “inactive” each time. The Potency in [16] was 9.34 µM (active); in [14], 14.8 µM (active); in experiment [12], 16.6 µM (active).
Consider `O=C(OC1C=C(CO)C2C(OC3OC(CO)C(O)C(O)C3O)OC=CC12O)c1ccc(O)cc1` (configuration not stated), for which, in experiment [1], the activation is 12.2%. For the same molecule, the Potency entry in [2], in experiment [6] and in experiment [5] was “inactive” throughout.
In the case of `OCC(O)C(c1c[nH]c2ccccc12)c1c[nH]c2ccccc12` (configuration not stated), the activation in experiment [1] was -8.93%. Moreover, the Potency entry in [2], in experiment [6] and in [8] was “inactive” in each case.
Take `CC(C)=C1CC2C(CCC2(C)O)C(C)(O)CC1=O` (configuration not stated): the activation in [1] was 1.79%. For the same molecule, the Potency entry in experiment [2], in experiment [6], in experiment [5] and in experiment [8] was “inactive” in each case.
Consider `C=CC(=O)N1CCN(C(=O)CNc2cc(-c3ccccc3Cl)c(Cl)cc2OC)CC1`, for which the activation in [1] was 8.59%. The Potency result in [2], in experiment [6], in experiment [4], in experiment [7], in [8] and in experiment [9] was “inactive” in each case.
In the case of `COc1cccc(-c2ccc(NC(=O)C3=C(C(=O)O)CCC3)c(F)c2)c1`, the activation in experiment [1] is -4.2% and -13.4%. For the same molecule, the Potency result in experiment [2], in [6] and in experiment [11] was “inactive” throughout. The Potency in [9] is 12.7 µM (active).
Regarding `C[C@@H]1O[C@@H](O[C@H]2[C@H](O[C@H]3CO[C@@H](O[C@H]4CC[C@@]5(C)C(CC[C@]6(C)C5CC[C@]57OC[C@@]8(CC[C@](C)(CO)CC85)[C@H](O)C[C@]76C)C4(C)C)[C@H](O[C@@H]4O[C@H](CO)[C@@H](O)[C@H](O)[C@H]4O)[C@H]3O)O[C@H](CO)[C@@H](O)[C@@H]2O)[C@H](O)[C@H](O)[C@H]1O` (some centres not stated), the activation in experiment [1] is -4.58%. The activity change, negative = inhibition in experiment [2] was -29.1% [at 10 µM]; in experiment [9] it was -22.4% [at 10 µM]. Moreover, the Potency result in experiment [6] and in experiment [8] was “inactive” throughout. Besides, the activity, negative = inhibition in [5] was -8.29% [at 10 µM].
On to `C=C1C(O)CCC2(C)CC3(OC)OC(=O)C(C)=C3CC12` (configuration not stated), for which the activation in [1] is -6.87%. The Potency result in [2] and in [8] was “inactive” throughout.
With `CN(C)c1cccc(Oc2cnc(Nc3cccc(O)c3)nc2)c1`, the activation in [1] was 2.86%. In experiment [2], the Potency result is “inactive”. Also, the Potency in experiment [7] is 8.91 µM (active).
Take `CCOC(=O)C1=C(N)Oc2ccc(Br)cc2C1C(C#N)C(=O)OCC` (configuration not stated): the Potency in experiment [1] was 30.1 µM (active); in [4] it was 11.3 µM (active). Moreover, the Potency result in experiment [2], in experiment [6], in [7], in experiment [8], in experiment [15] and in [12] was “inactive” throughout. Further, the Potency result in experiment [13] is “inactive”. Also, the viability in experiment [16] was 112%.
For the molecule `O=C1NC(=O)C(c2cn(-c3ccccc3)nc2-c2ccc(F)cc2)N1` (configuration not stated), in [1], the activation is 4.33%. Moreover, the Potency result in experiment [2], in experiment [6], in experiment [4], in experiment [5], in experiment [8] and in experiment [9] was “inactive” each time.
